# Data taken from PubChem BioAssay (NCATS).
# Inconclusive results are not listed. A call without a number means that no potency is given here. The source made the active and inactive calls. The call rests on the fitted dose curve; in most records, active means well fitted inhibition curve with a large enough effect; inconclusive means small, poorly fitted or top-dose-only effect; inactive means flat fitted curve, though single readings scatter.
# Experiments:
# Assay in all cases: qHTS profiling for inhibitors of Plasmodium falciparum proliferation (AID 504749); further: nearly all actives have a fitted effect of over 60% in size
# Details in all cases: P. falciparum in erythrocytes, SYBR Green DNA, 72 h; series mostly up to 28.7 µM
# CP329 = system: CP329
# Summary of the method: (§1)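 P. falciparum-infected erythrocytes (0.3% parasitemia, 2.5% hematocrit) incubated with compound 72 h at 37 C, 5% CO2. Parasite DNA detected by SYBR Green after lysis, overnight at room temperature; normalised to 0.29 uM artemisinin and DMSO.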
# CP335 = system: CP335
# Summary of the method: as §1
# DFO2036 = system: DFO2036
# Summary of the method: as §1
# DIV14 = system: DIV14
# Summary of the method: as §1
# DIV17 = system: DIV17
# Summary of the method: as §1
# DIV30 = system: DIV30
# Summary of the method: as §1
# Dd2 = system: Dd2
# Summary of the method: as §1
# ECU = system: ECU
# Summary of the method: as §1
# FAB9 = system: FAB9
# Summary of the method: as §1
# GB4 = system: GB4
# Summary of the method: as §1
# Potency means the concentration at half of the fitted maximal effect.
SMILES,Potency (CP329),Potency (CP335),Potency (DFO2036),Potency (DIV14),Potency (DIV17),Potency (DIV30),Potency (Dd2),Potency (ECU),Potency (FAB9),Potency (GB4)
CC(C)C(=O)Nc1ccc([N+](=O)[O-])c(C(F)(F)F)c1,inactive,inactive,inactive,inactive,inactive,inactive,inactive,inactive,inactive,inactive
CN(C)c1nc(N(C)C)nc(N(C)C)n1,inactive,inactive,inactive,inactive,inactive,inactive,inactive,inactive,inactive,inactive
CC(=O)OCC(CCn1cnc2cnc(N)nc21)COC(C)=O,inactive,inactive,inactive,inactive,inactive,inactive,inactive,inactive,inactive,inactive
Nc1nc2c(ncn2COC(CO)CO)c(=O)[nH]1,inactive,inactive,inactive,inactive,inactive,inactive,inactive,inactive,inactive,inactive
Cn1c(=O)c2c(ncn2C)n(C)c1=O,inactive,inactive,inactive,inactive,inactive,inactive,inactive,inactive,inactive,inactive
Cc1cn([C@H]2C=C[C@@H](CO)O2)c(=O)[nH]c1=O,inactive,inactive,inactive,inactive,inactive,inactive,inactive,inactive,inactive,inactive
CC(C)(C)C(=O)Oc1ccc(S(=O)(=O)Nc2ccccc2C(=O)NCC(=O)O)cc1,inactive,inactive,inactive,inactive,inactive,inactive,inactive,,inactive,inactive
Cc1cnc(C(=O)NCCc2ccc(S(=O)(=O)NC(=O)NC3CCCCC3)cc2)cn1,inactive,inactive,inactive,inactive,inactive,inactive,inactive,inactive,inactive,inactive
C[C@](N)(Cc1ccc(O)c(O)c1)C(=O)O,inactive,inactive,inactive,inactive,inactive,inactive,inactive,inactive,inactive,inactive
Nc1nnc(-c2cccc(Cl)c2Cl)c(N)n1,inactive,inactive,inactive,inactive,inactive,,inactive,inactive,inactive,inactive
O=C1N(c2ccccc2)c2ccccc2C1(Cc1ccncc1)Cc1ccncc1,inactive,inactive,inactive,inactive,inactive,inactive,inactive,inactive,inactive,inactive
CCOC(=O)C(C)(C)Oc1ccc(Cl)cc1,inactive,inactive,inactive,inactive,inactive,inactive,inactive,inactive,inactive,inactive
CCOC(=O)c1ncn2c1CN(C)C(=O)c1cc(F)ccc1-2,inactive,inactive,inactive,inactive,inactive,inactive,inactive,inactive,inactive,inactive
CN1C(C(=O)Nc2ccccn2)=C(O)c2ccccc2S1(=O)=O,inactive,inactive,inactive,inactive,inactive,inactive,inactive,inactive,inactive,inactive
Cn1c(=O)c2[nH]cnc2n(C)c1=O,inactive,inactive,inactive,inactive,inactive,inactive,inactive,inactive,inactive,inactive
Cc1cn([C@H]2C[C@H](N=[N+]=[N-])[C@@H](CO)O2)c(=O)[nH]c1=O,inactive,inactive,inactive,inactive,inactive,inactive,inactive,inactive,inactive,inactive

SMILES,Potency (CP329),Potency (CP335),Potency (DFO2036),Potency (DIV14),Potency (DIV17),Potency (DIV30),Potency (Dd2),Potency (ECU),Potency (FAB9),Potency (GB4)
NCCc1cnc[nH]1,inactive,inactive,inactive,inactive,inactive,inactive,inactive,inactive,inactive,inactive
CC(CCc1ccc(O)cc1)NCCc1ccc(O)c(O)c1 (stereo unspecified),inactive,inactive,inactive,inactive,inactive,inactive,,inactive,inactive,inactive
Clc1ccccc1C(c1ccccc1)(c1ccccc1)n1ccnc1,2870 nM (active),1280 nM (active),708 nM (active),455 nM (active),287 nM (active),228 nM (active),708 nM (active),158 nM (active),1780 nM (active),809 nM (active)
N[C@@H](Cc1c[nH]c2ccc(O)cc12)C(=O)O,inactive,inactive,inactive,inactive,inactive,inactive,inactive,inactive,inactive,inactive
Cn1cnc2c1c(=O)[nH]c(=O)n2C,inactive,inactive,inactive,inactive,inactive,inactive,inactive,inactive,inactive,inactive
NS(=O)(=O)c1cc2c(cc1Cl)NCNS2(=O)=O,inactive,inactive,inactive,inactive,inactive,inactive,inactive,inactive,inactive,inactive
CN1CCN2c3ccccc3Cc3ccccc3C2C1 (stereo unspecified),inactive,inactive,inactive,inactive,inactive,inactive,inactive,inactive,inactive,inactive
CC(C)(Oc1ccc(C2CC2(Cl)Cl)cc1)C(=O)O (stereo unspecified),inactive,inactive,inactive,inactive,inactive,inactive,inactive,inactive,inactive,inactive
COc1ccc2[nH]cc(CCNC(C)=O)c2c1,inactive,inactive,inactive,inactive,inactive,inactive,inactive,inactive,inactive,inactive
CC[N+](CC)(CC)CCOc1cccc(OCC[N+](CC)(CC)CC)c1OCC[N+](CC)(CC)CC,inactive,inactive,inactive,inactive,inactive,inactive,inactive,inactive,inactive,inactive
Cc1ccc(C(=O)Nc2ccc(S(=O)(=O)O)c3cc(S(=O)(=O)O)cc(S(=O)(=O)O)c23)cc1NC(=O)c1cccc(NC(=O)Nc2cccc(C(=O)Nc3cc(C(=O)Nc4ccc(S(=O)(=O)O)c5cc(S(=O)(=O)O)cc(S(=O)(=O)O)c45)ccc3C)c2)c1,inactive,inactive,inactive,inactive,inactive,inactive,inactive,inactive,inactive,inactive
OCCN1CCN(CCCN2c3ccccc3Sc3ccc(C(F)(F)F)cc32)CC1,13500 nM (active),4260 nM (active),7080 nM (active),6750 nM (active),6010 nM (active),8490 nM (active),11200 nM (active),6310 nM (active),,6010 nM (active)
NCCS(=O)(=O)O,inactive,inactive,inactive,inactive,inactive,inactive,inactive,inactive,inactive,inactive
CS(=O)(=O)CCNCc1ccc(-c2ccc3ncnc(Nc4ccc(OCc5cccc(F)c5)c(Cl)c4)c3c2)o1,inactive,inactive,inactive,inactive,inactive,inactive,inactive,inactive,inactive,inactive
O=c1c(-c2ccc(O)cc2)coc2cc(O)cc(O)c12,inactive,inactive,inactive,inactive,inactive,inactive,inactive,inactive,inactive,inactive
CN(CCOc1ccc(NS(C)(=O)=O)cc1)CCc1ccc(NS(C)(=O)=O)cc1,inactive,inactive,inactive,inactive,inactive,inactive,inactive,inactive,inactive,inactive
